Active and inactive are the calls of the source. Rule for the calls: active = hit-call score of the fitted dose curve at least 0.9, where 1 is the maximum; inactive = score below 0.9.
Experiments:
[1] = BSK_3C_Vis: BioMAP Diversity Plus: 3C Assay for Morphology Visualization (AID 2283025); details: primary human endothelial cells (HUVEC);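 note: fitted both ways so gain or loss versus DMSO counts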;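 for AC50: light microscopy image of cell morphology used as background control; cells imaged 24 h after dosing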
Outline: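 Endothelial cells from human umbilical vein were treated with test chemicals for 24 h and inspected by light microscopy for changes in cell conformation.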

[2] = BSK_4H_SRB: Viability Assessment in the BioMAP Diversity Plus: 4H Assay (AID 2283027); details: primary human endothelial cells (HUVEC);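 note: cells exposed to compound for 24 h before staining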;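 for AC50: curves fitted both ways versus DMSO so AC50 may be loss or gain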
Outline: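 Human umbilical vein endothelial cells were dosed with chemical and, after 24 h, fixed with 10% TCA, stained with 0.1% sulforhodamine B, and read at 560 nm to give total protein as a cytotoxicity measure. Bidirectional fitting relative to DMSO control.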

[3] = BSK_BE3C_SRB: Viability Assessment in the BioMAP Diversity Plus: BE3C Assay (AID 2283028); details: primary human bronchial epithelial cells;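 for AC50: fitted both ways so AC50 may mark signal gain or loss versus DMSO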
Outline: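 Overt cytotoxicity was assessed as total protein in confluent human primary bronchial epithelial cultures 24 h after chemical addition, using 0.1% sulforhodamine B staining read at 560 nm.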

[4] = read-out: Thrombomodulin, THBD (gene 7056); assay: BSK_3C_Thrombomodulin: BioMAP Diversity Plus: 3C Assay for Thrombomodulin Biomarker Activity (AID 2283029); details: primary human endothelial cells (HUVEC); actives raise or lower the signal
Outline: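 Thrombomodulin ELISA, human primary HUVEC, 24 h post-dose; data fitted in both directions relative to DMSO.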

[5] = read-out: Urokinase-type plasminogen activator receptor (uPAR), PLAUR (gene 5329); assay: BSK_4H_uPAR: BioMAP Diversity Plus: 4H Assay for Urokinase-type plasminogen activator receptor (uPAR) Biomarker Activity (AID 2283030); details: primary human endothelial cells (HUVEC); actives raise or lower the signal
Outline: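 Chemicals are dosed onto human vascular endothelial primary cells (umbilical vein). After 24 h, uPAR is read by ELISA. Gain or loss of signal is fitted relative to DMSO.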

[6] = read-out: Vascular endothelial growth factor receptor 2 (Homo sapiens) (UniProt P35968); assay: BSK_4H_VEGFRII: BioMAP Diversity Plus: 4H Assay for Vascular endothelial growth factor receptor 2 (VEGFR2) Biomarker Activity (AID 2283031); details: primary human endothelial cells (HUVEC); actives raise or lower the signal;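 for AC50: cell-surface VEGFR2 protein level quantified by ELISA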
Outline: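 VEGFRII levels on human vascular endothelial primary cells were determined by ELISA at 24 hours post-dosing, with gain- or loss-of-signal fitted against DMSO controls.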

[7] = read-out: Human Leukocyte Antigen - DR isotype (HLADR), HLA-DRA (gene 3122); assay: BSK_BE3C_HLADR: BioMAP Diversity Plus: BE3C Assay for Human Leukocyte Antigen - DR isotype (HLADR) Biomarker Activity (AID 2283032); details: primary human bronchial epithelial cells; actives raise or lower the signal
Outline: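 Signal came from an ELISA for HLA-DR in human bronchial epithelial primary cells harvested 24 h after treatment; gain- and loss-of-signal fitting used DMSO controls as reference.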

[8] = read-out: Vascular cell adhesion molecule 1 (VCAM1), VCAM1 (gene 7412); assay: BSK_4H_VCAM1: BioMAP Diversity Plus: 4H Assay for Vascular cell adhesion molecule 1 (VCAM1) Biomarker Activity (AID 2283033); details: primary human endothelial cells (HUVEC); actives raise or lower the signal
Outline: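 Endpoint derived from bidirectional fitting against DMSO controls of VCAM-1 ELISA signal in umbilical vein endothelial cells sampled at 24 h following treatment.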

[9] = read-out: Interferon-gamma inducible Protein 10 (IP10), CXCL10 (gene 3627); assay: BSK_BE3C_IP10: BioMAP Diversity Plus: BE3C Assay for Interferon-gamma inducible Protein 10 (IP10) Biomarker Activity (AID 2283034); details: primary human bronchial epithelial cells; actives raise or lower the signal
Outline: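 Using primary human bronchial epithelial cultures, the assay captures IP-10 by ELISA one day (24 h) after exposure. Parallel SRB staining of total protein flags overt cytotoxicity. Fits run bidirectionally relative to DMSO.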

[10] = read-out: Monokine induced gamma interferon (MIG), CXCL9 (gene 4283); assay: BSK_BE3C_MIG: BioMAP Diversity Plus: BE3C Assay for Monokine induced gamma interferon (MIG) Biomarker Activity (AID 2283035); details: primary human bronchial epithelial cells; actives raise or lower the signal;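 note: MIG protein measured by ELISA in BE3C cultures after 24 h of dosing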
Outline: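 ELISA read-out of MIG in human lung bronchial epithelial primary cultures, 24 h post-dosing. Bidirectional curve fit vs DMSO baseline.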

[11] = read-out: Transforming growth factor beta 1 (TGFb1), TGFB1 (gene 7040); assay: BSK_BE3C_TGFb1: BioMAP Diversity Plus: BE3C Assay for Transforming growth factor beta 1 (TGFb1) Biomarker Activity (AID 2283036); details: primary human bronchial epithelial cells; actives raise or lower the signal
Outline: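 In this human primary bronchial epithelial system, an ELISA quantified TGF-b1 one day after dosing. Endpoint changes in either direction were fitted relative to DMSO.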

[12] = read-out: Plasminogen activator inhibitor-1 (PAI1), SERPINE1 (gene 5054); assay: BSK_BE3C_PAI1: BioMAP Diversity Plus: BE3C Assay for Plasminogen activator inhibitor-1 (PAI1) Biomarker Activity (AID 2283037); details: primary human bronchial epithelial cells; actives raise or lower the signal
Outline: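 PAI-1 biomarker levels in treated human bronchial epithelial cells are determined by ELISA at 24 h. Both increases and decreases relative to DMSO are fitted.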

[13] = read-out: urokinase plasminogen activator (uPA), PLAU (gene 5328); assay: BSK_BE3C_uPA: BioMAP Diversity Plus: BE3C Assay for urokinase plasminogen activator (uPA) Biomarker Activity (AID 2283038); details: primary human bronchial epithelial cells; actives raise or lower the signal
Outline: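 Measured by ELISA: uPA from human primary bronchial epithelial cells 24 h after chemical treatment. Values derive from bidirectional curve fitting with DMSO serving as negative control. Total protein by SRB staining in parallel wells flagged overt cytotoxicity.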

[14] = read-out: Urokinase-type plasminogen activator receptor (uPAR), PLAUR (gene 5329); assay: BSK_BE3C_uPAR: BioMAP Diversity Plus: BE3C Assay for Urokinase-type plasminogen activator receptor (uPAR) Biomarker Activity (AID 2283039); details: primary human bronchial epithelial cells; actives raise or lower the signal;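 note: uPAR protein level measured by ELISA on the cells; cells exposed to compound for one day before measurement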
Outline: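 A uPAR ELISA serves as the readout, taken 24 h after treating primary human bronchial epithelial cells. Responses in either direction are fitted against DMSO, which defines baseline activity.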

[15] = read-out: Interleukin-6 (IL6), IL6 (gene 3569); assay: BSK_CASM3C_IL6: BioMAP Diversity Plus: CASM3C Assay for Interleukin-6 (IL6) Biomarker Activity for (AID 2283040); details: primary human coronary artery smooth muscle cells; actives raise or lower the signal
[16] = read-out: Tissue plasminogen activator (tPA), PLAT (gene 5327); assay: BSK_BE3C_tPA: BioMAP Diversity Plus: BE3C Assay for Tissue plasminogen activator (tPA) Biomarker Activity (AID 2283041); details: primary human bronchial epithelial cells; actives raise or lower the signal
Outline: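 Bidirectional curve fitting relative to DMSO defined activity, with tPA detected by ELISA in chemically treated human bronchial epithelial primary cells at 24 hours.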

[17] = read-out: Interleukin-8 (IL8), CXCL8 (gene 3576); assay: BSK_CASM3C_IL8: BioMAP Diversity Plus: CASM3C Assay for Interleukin-8 (IL8) Biomarker Activity (AID 2283042); details: primary human coronary artery smooth muscle cells; actives raise or lower the signal;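 note: IL-8 protein level quantified by ELISA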
[18] = read-out: Human Leukocyte Antigen - DR isotype (HLADR), HLA-DRA (gene 3122); assay: BSK_CASM3C_HLADR: BioMAP Diversity Plus: CASM3C Assay for Human Leukocyte Antigen - DR isotype (HLADR) Biomarker Activity (AID 2283043); details: primary human coronary artery smooth muscle cells; actives raise or lower the signal;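 note: cell-surface HLA-DR protein level quantified by ELISA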
[19] = read-out: Macrophage colony-stimulating factor (MCSF), CSF1 (gene 1435); assay: BSK_CASM3C_MCSF: BioMAP Diversity Plus: CASM3C Assay for Macrophage colony-stimulating factor (MCSF) Biomarker Activity (AID 2283044); details: primary human coronary artery smooth muscle cells; actives raise or lower the signal;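 note: M-CSF protein amount quantified by ELISA after 24 h exposure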
[20] = read-out: Pselectin, SELP (gene 6403); assay: BSK_4H_Pselectin: BioMAP Diversity Plus: 4H Assay for Pselectin Biomarker Activity (AID 2283026); details: primary human endothelial cells (HUVEC); actives raise or lower the signal
Outline: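 Human vascular endothelium from umbilical vein; P-selectin measured by ELISA at 24 h post-dose, with cytotoxicity checked by sulforhodamine B total-protein staining in parallel cultures (0.1% SRB after 10% TCA fixation, read at 560 nm).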

Measured: AC50

CC(C)N(C(=O)CCl)c1ccccc1
active: [1] 14.5 µM | [2] 24.5 µM | [3] 29.9 µM | [5] 35.1 µM | [7] 20 µM | [8] 20 µM | [9] 33.5 µM | [15] 32.9 µM | [17] 27.1 µM | [18] 6.14 µM | [19] 13.3 µM
inactive: [4] | [6] | [10] | [11] | [12] | [13] | [14] | [16]

CCOC(=O)CC(=O)CCl
active: [4] 4.35 µM | [7] 20 µM | [8] 20 µM | [9] 20 µM | [11] 5.96 µM | [13] 4.09 µM | [15] 28.8 µM | [16] 3.97 µM | [18] 8.67 µM | [19] 20 µM
inactive: [1] | [2] | [3] | [5] | [6] | [10] | [12] | [14] | [17]

COCC(=O)N(c1c(C)cccc1C)[C@H](C)C(=O)OC
not listed: [4] | [20]
inactive: all other assays above

CCOP(=S)(OCC)OP(=S)(OCC)OCC
active: [1] 37.5 µM | [2] 20 µM | [5] 32.3 µM | [8] 33 µM
not listed: [20]
inactive: all other assays above

Cc1ccccc1OP(=O)(Oc1ccccc1C)Oc1ccccc1C
active: [1] 12.5 µM | [2] 15.2 µM | [3] 16 µM | [5] 11.7 µM | [6] 9.28 µM | [7] 20 µM | [8] 7.84 µM | [9] 13.3 µM | [11] 11.4 µM | [12] 11 µM | [15] 8.58 µM | [16] 7.43 µM | [18] 32.9 µM | [19] 29.4 µM
inactive: [4] | [10] | [13] | [14] | [17]

Cc1cc(Cl)ccc1OC(C)C(=O)O (stereo not drawn)
not listed: [20]
inactive: all other assays above

CCCCCCCCCCCCN(C)C
not listed: [20]
inactive: all other assays above

CCCCOC(=O)COC(=O)c1ccccc1C(=O)OCCCC
not listed: [1] | [11] | [20]
inactive: all other assays above

Cc1cc(Cl)ccc1N
active: [12] 3.97 µM
not listed: [20]
inactive: all other assays above

NC(=O)CCl
active: [18] 20 µM
not listed: [20]
inactive: all other assays above

CC(C)O.CC(C)O.OCCN(CCO)CCO.OCCN(CCO)CCO.[Ti]
not listed: [20]
inactive: all other assays above

OCCCCO
not listed: [1] | [6] | [11]
inactive: all other assays above

From PubChem BioAssay (EPA / NIEHS)
